The sequences below were run on VDR:RXRa (NR concentration 270 nM, RXRa partner concentration 90 nM) (assay: PBM binding z-score (relative to random genomic background probes); higher = stronger binding; sequences stand for … in GC…GCGATTGACAGCGTAGAATGAAGG).
Description: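 Protein-binding microarray (Agilent 4x180K custom design, double-stranded 60-nt probes: 5' GC cap, 34-nt variable region, 24-nt constant primer region; full probe sequence given). Purified or IVT nuclear receptor:RXRα heterodimers (3:1 NR:RXRα, mostly 270:90 nM) or homodimers were incubated for 1 h in PBS with 2% milk and no ligand, then detected with Alexa488 antibodies. Fluorescence from o1-orientation probes (~5 replicates averaged) was converted to z-scores against 500 random hg19 background probes. Variable regions are seed direct-repeat (DR0–DR5) sites, all their single-nucleotide variants and half-site ablations.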
CAAACTAGGTCACGAAAGGACAAAGTCGAATGAC gave a PBM binding z-score of 4.23.
Sequence CCTATTAGTTGACCATAAGGTCAACCGAAGCTCG has a PBM binding z-score of 3.95.
Sequence GGTACAGGGTCAAGGCCAGAGTACGCGTATTGAT has a PBM binding z-score of 4.52.
CCTACTGGGCCATTCAGAGGTCATTCATCATATG was tested, and the PBM binding z-score was 4.26.
CCTACTGGGGCATTCAGAGGTCATTGATCATATG was tested, and the PBM binding z-score was 4.47.
TGAATGAGGTTAAAGATCAAGGAACGTGGCGTCG was tested, and the PBM binding z-score was 2.09.
Work on TCTTGTAGATCAAGCAGGTTAAGAAGGCCTGAGT yielded a PBM binding z-score of 0.55.
AGAATGAGGTTACCCAAGATCAGGGAAACGCTTG showed a PBM binding z-score of 1.55.
With GCTCGGAAGACAAGGTCAGAGCTTTGTCCGTAGA the PBM binding z-score was 0.859.
Work on CGAACTAGGTCATTTACAGGACAGTGAATAGTAA yielded a PBM binding z-score of 2.14.
With AGAATGAGGTTACCAAAGATCAGGGAGACGCTTG the PBM binding z-score was 1.51.
TCATATAGTTAAATGCTAGGTGAAAGTCCGATCT showed a PBM binding z-score of 0.952.
With ACTATTAGTTGAGACGAGGGCAACCGATAGGTTG the PBM binding z-score was 0.889.
In the case of ATCTCTAGGTAACAGTTCAGTGAATCCCGAGGAT, the PBM binding z-score is reported as 0.208.
GATACAGGGTCAGCTAGAGCCCAGAGTATGGAAA showed a PBM binding z-score of 2.26.
Work on TCTTGTAGATCAAGCAGGTTAAAAAAGCCTGAGT yielded a PBM binding z-score of 1.04.
CCAGACAGGAGAAAGGTAACTCAGTCTGGTACGC was tested, and the PBM binding z-score was 0.0971.
Sequence TCTCGGAGGACACGCAAGGTCAGAGCTCGACATC has a PBM binding z-score of 2.45.
Sequence ATTAGCAGGCCAAGGGTCACTCAAGATTAGTCCG has a PBM binding z-score of 2.92.
In the case of TCTTGTAGATCCAGCAGGTTAAGAAAGCCTGAGT, the PBM binding z-score is reported as 0.306.
In the case of AGTATTAGTTGAGACGAGGGCAACCGATAGGTTG, the PBM binding z-score is reported as 0.873.
Work on CCGACTGGGGCAAAAAGGTTACCATACCATCCGG yielded a PBM binding z-score of 1.28.
TCTAATAGTTGATTAGGGCAACCGAAACAGCGGA showed a PBM binding z-score of 0.582.
GCTGCTAGGTCAACTGATGGTCGGCTAAAGCTCG showed a PBM binding z-score of 1.4.
TCTTGTAGATCAAGCAGGTTAACAAAGCCTGAGT gave a PBM binding z-score of 0.729.
CAACCAAGGTGAACAAGGTCGTTGATTACTATTC showed a PBM binding z-score of 5.89.
AATACAGGGTCATCGTAGGCCAGAGTACGCACAG showed a PBM binding z-score of 5.37.
TCTCGGAGGACACGAAAGGTAAGAGCTCGACATC was tested, and the PBM binding z-score was 0.0922.
Work on CCAGACATGTGAAAGGTAACTCAGTCTGGTACGC yielded a PBM binding z-score of 0.207.
For TTACCTAGGTGAAAGGTCGTTGATGCACGCCTTG, the PBM binding z-score was 2.75.
For GATACAGGGACAGCTAGAGGCCAGAGTATGGAAA, the PBM binding z-score was -0.526.
Work on CCTGCTAGGTCATGGTCAACTAATCTACAGTATG yielded a PBM binding z-score of 2.
Work on GTACCAAAGTGAATAGGTCGTTGATGAGTAGGCG yielded a PBM binding z-score of 0.0078.
For TTACCAAGGTGATCTGAGGTCGTTGATCCAACTC, the PBM binding z-score was 4.13.
CCTTACGGGTGACTCCAGGTTATAGCATCGGAGT gave a PBM binding z-score of 0.497.
TAGCCTAGGTCAATGGGCCAGTATAGTACGCATC showed a PBM binding z-score of 1.1.
For ATCTCTAGGTAACAAGTTCAGTAAAAGAGAGGAC, the PBM binding z-score was 1.96.
For CCAGACAGGTGAGAGGGTAACTCAGCCTCGATTA, the PBM binding z-score was -0.0785.
Work on GCAAGTTGGTCAGTAAAAGGTCACACACCGGTCG yielded a PBM binding z-score of 4.11.
Sequence CCTTACGGGTCAAGTTTATAGCACGGGTGGTACG has a PBM binding z-score of 3.9.

From the supplement of paper PMC6555819
